Reference: PubChem BioAssay AID1159580 (chemical genetic matrix, 2015)
In all, about 5,500 compounds went through this assay and about 2,000 (36%) were called active. About 18% were inconclusive and are not listed. Rule as the data show it: active = normalized growth mostly below about 0.91 (no sharp cut-off); inconclusive = no clear call, values can overlap the other calls; inactive = mostly above about 0.92. The list shows a part of the results.

Assay: chemical genetic growth profiling, strain panel (AID 1159580);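 also: tested at 20 µM; growth read once vehicle control cultures reached saturation at 30 °C; 1 = growth at the plate median or of vehicle wells; lower values mean less growth of the strain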
Conditions: growth OD

Measured: normalized growth

Cc1c(C(N)=O)cc([N+](=O)[O-])cc1[N+](=O)[O-]
inactive: S. cerevisiae deletion strains, locus YJR066W, strain TOR1, hits give low values 0.991 | S. cerevisiae deletion strains, locus YKL009W, strain mrt4, hits give low values 0.972 | S. cerevisiae deletion strains, locus YKL068W, hits give low values 0.982 | S. cerevisiae deletion strains, locus YKL085W, strain MDH1 (second series), hits give low values 1.02 | S. cerevisiae deletion strains, locus YKL085W, strain MDH1, hits give low values 1.02 | S. cerevisiae deletion strains, locus YKL160W, strain elf1, hits give low values 0.988 | S. cerevisiae deletion strains, locus YKL190W, strain CNB1, hits give low values 0.996 | S. cerevisiae deletion strains, locus YKR001C, strain vps1, hits give low values 0.993 | S. cerevisiae deletion strains, locus YKR026C, strain gcn3, hits give low values 1.02 | S. cerevisiae deletion strains, locus YKR091W, strain srl3, hits give low values 1.02 | S. cerevisiae deletion strains, locus YLL001W, strain dnm1, hits give low values 1.02 | S. cerevisiae deletion strains, locus YLL026W, hits give low values 1.02 | S. cerevisiae deletion strains, locus YLL041C, strain sdh2, hits give low values 1.02 | S. cerevisiae deletion strains, locus YLR027C, strain aat2, hits give low values 1.01 | S. cerevisiae deletion strains, locus YLR039C, strain RIC1, hits give low values 0.988 | S. cerevisiae deletion strains, locus YLR058C, strain SHM2, hits give low values 0.99 | S. cerevisiae deletion strains, locus YLR102C, strain apc9, hits give low values 0.97 | S. cerevisiae deletion strains, locus YLR113W, strain HOG1, hits give low values 1.07 | S. cerevisiae deletion strains, locus YLR221C, strain rsa3, hits give low values 1.03 | S. cerevisiae deletion strains, locus YLR258W, strain gsy2, hits give low values 1.04 | S. cerevisiae deletion strains, locus YLR262C, strain YPT6 (second series), hits give low values 1.02 | S. cerevisiae deletion strains, locus YLR262C, strain YPT6, hits give low values 1.01 | S. cerevisiae deletion strains, locus YLR268W, strain sec22, hits give low values 0.979 | S. cerevisiae deletion strains, locus YLR320W, strain mms22, hits give low values 1.05 | S. cerevisiae deletion strains, locus YLR330W, strain CHS5, hits give low values 0.994 | S. cerevisiae deletion strains, locus YLR342W, strain FKS1 (second series), hits give low values 0.984 | S. cerevisiae deletion strains, locus YLR342W, strain FKS1, hits give low values 1.02 | S. cerevisiae deletion strains, locus YLR357W, strain rsc2, hits give low values 0.999 | S. cerevisiae deletion strains, locus YLR370C, strain arc18, hits give low values 1.04 | S. cerevisiae deletion strains, locus YLR371W, strain rom2, hits give low values 0.963 | S. cerevisiae deletion strains, locus YLR384C, strain iki3, hits give low values 1.03 | S. cerevisiae deletion strains, locus YLR418C, strain cdc73, hits give low values 0.972 | S. cerevisiae deletion strains, locus YML016C, strain PPZ1, hits give low values 0.989 | S. cerevisiae deletion strains, locus YML032C, strain rad52, hits give low values 0.978 | S. cerevisiae deletion strains, locus YML120C, strain ndi1, hits give low values 1.03 | S. cerevisiae deletion strains, locus YML124C, strain tub3, hits give low values 0.979 | S. cerevisiae deletion strains, locus YMR058W, strain fet3, hits give low values 1.01 | S. cerevisiae deletion strains, locus YMR078C, strain ctf18, hits give low values 0.976 | S. cerevisiae deletion strains, locus YMR125W, strain sto1, hits give low values 0.962 | S. cerevisiae deletion strains, locus YMR129W, hits give low values 1.02 | S. cerevisiae deletion strains, locus YMR205C, strain PFK2, hits give low values 1 | S. cerevisiae deletion strains, locus YMR223W, strain ubp8, hits give low values 0.98 | S. cerevisiae deletion strains, locus YMR231W, strain pep5, hits give low values 1.03 | S. cerevisiae deletion strains, locus YMR263W, strain SAP30, hits give low values 0.997 | S. cerevisiae deletion strains, locus YMR307W, strain GAS1, hits give low values 1.02 | S. cerevisiae deletion strains, locus YNL067W, strain RPL9B, hits give low values 1.01 | S. cerevisiae deletion strains, locus YNL071W, strain lat1, hits give low values 1.02 | S. cerevisiae deletion strains, locus YNL128W, strain TEP1, hits give low values 0.965 | S. cerevisiae deletion strains, locus YNL183C, strain NPR1, hits give low values 0.98 | S. cerevisiae deletion strains, locus YNL209W, strain ssb2, hits give low values 1.02 | S. cerevisiae deletion strains, locus YNL233W, strain BNI4, hits give low values 1.01 | S. cerevisiae deletion strains, locus YNL248C, strain rpa49, hits give low values 0.923 | S. cerevisiae deletion strains, locus YNL250W, strain rad50, hits give low values 0.985 | S. cerevisiae deletion strains, locus YNL271C, strain bni1, hits give low values 0.97 | S. cerevisiae deletion strains, locus YNL298W, strain CLA4, hits give low values 0.975 | S. cerevisiae deletion strains, locus YNL307C, strain MCK1, hits give low values 0.978 | S. cerevisiae deletion strains, locus YNL322C, strain KRE1 (second series), hits give low values 1.03 | S. cerevisiae deletion strains, locus YNL322C, strain KRE1, hits give low values 0.991 | S. cerevisiae deletion strains, locus YNR049C, strain mso1, hits give low values 1.02 | S. cerevisiae deletion strains, locus YNR052C, strain pop2, hits give low values 0.966 | S. cerevisiae deletion strains, locus YOL006C, strain TOP1, hits give low values 0.984 | S. cerevisiae deletion strains, locus YOL012C, strain htz1 0.838 | S. cerevisiae deletion strains, locus YOL147C, strain pex11, hits give low values 0.978 | S. cerevisiae deletion strains, locus YOR001W, strain rrp6, hits give low values 1.03 | S. cerevisiae deletion strains, locus YOR061W, strain CKA2, hits give low values 0.99 | S. cerevisiae deletion strains, locus YOR069W, strain VPS5, hits give low values 0.981 | S. cerevisiae deletion strains, locus YOR070C, strain gyp1, hits give low values 1.02 | S. cerevisiae deletion strains, locus YOR080W, strain dia2, hits give low values 1.03 | S. cerevisiae deletion strains, locus YOR083W, strain WHI5, hits give low values 0.985 | S. cerevisiae deletion strains, locus YOR106W, strain vam3, hits give low values 0.981 | S. cerevisiae deletion strains, locus YOR136W, strain idh2, hits give low values 0.976 | S. cerevisiae deletion strains, locus YOR144C, strain elg1, hits give low values 0.978 | S. cerevisiae deletion strains, locus YOR184W, strain ser1, hits give low values 0.986 | S. cerevisiae deletion strains, locus YOR231W, strain MKK1, hits give low values 1.05 | S. cerevisiae deletion strains, locus YOR265W, strain rbl2, hits give low values 1.01 | S. cerevisiae deletion strains, locus YOR270C, strain vph1, hits give low values 1.01 | S. cerevisiae deletion strains, locus YOR290C, strain snf2, hits give low values 1.03 | S. cerevisiae deletion strains, locus YOR316C, strain cot1, hits give low values 0.965 | S. cerevisiae deletion strains, locus YPL051W, strain arl3, hits give low values 1.01 | S. cerevisiae deletion strains, locus YPL078C, strain atp4, hits give low values 0.974 | S. cerevisiae deletion strains, locus YPL106C, strain sse1, hits give low values 1.06 | S. cerevisiae deletion strains, locus YPL240C, strain hsp82, hits give low values 1.02 | S. cerevisiae deletion strains, locus YPL241C, strain CIN2, hits give low values 0.991 | S. cerevisiae deletion strains, locus YPL256C, strain CLN2, hits give low values 1.05 | S. cerevisiae deletion strains, locus YPR119W, strain clb2, hits give low values 0.982 | S. cerevisiae deletion strains, locus YPR141C, strain kar3, hits give low values 0.974 | S. cerevisiae deletion strains, locus YPR163C, strain tif3, hits give low values 0.975 | S. cerevisiae deletion strains, locus YPR167C, strain met16, hits give low values 0.981 | S. cerevisiae deletion strains, strain wtn01, hits give low values 0.971 | S. cerevisiae strains, strain wild type, hits give low values 0.996
